Data published in PubChem BioAssay AID624404 (Broad Institute, 2012).
The campaign covered roughly 1,800 compounds. About 710 (39%) were called active. About 28% were inconclusive and are not listed.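 The calls were made as follows: active = luciferase signal rise whose fitted curve crosses a set activity limit at or below the top valid tested dose; inconclusive = flat fit with 30 to 70% rise, or poor fit; inactive = signal falling, flat within 30%, or crossing above top dose.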 A selection follows. A call without a number means that no potency is given here. Potency and affinity values are given separately.

experiment: luciferase activators in glycosylation-insensitive reporter cells, dose response, counter-screen for N-linked glycosylation inhibitor project, D54 LucT cells, luminescence, cherry pick (AID 624404); details: D54 LucT luciferase reporter counterscreen, 24 h; series mostly up to 19.5 µM

Structure (SMILES)	outcome
CCOC(=O)c1[nH]c(COC(=O)CCOc2ccccc2OC)c(C(=O)OCC)c1C	inactive
CCOC(=O)c1[nH]c(C)c(C(=O)OCC(=O)NC(C)c2ccc(F)cc2)c1C (configuration not stated)	inactive
CCOC(=O)c1nnc(-c2ccc(C)cc2)nc1Sc1ccccc1Cl	inactive
Cc1cc2c(=Cc3ccc(N(C)C)cc3)c3ccccc3n2[n+]1C	inactive
COc1cc(-c2nc3ccc(N4CCN(C)CC4)cc3[nH]2)cc(OC)c1OC	inactive
COc1ccc2c(-c3cc4ccc(OCc5ccc(F)cc5)cc4oc3=O)cc(=O)oc2c1	inactive
CC1Cc2ccccc2N1C(=O)CSc1nn2c(=O)c(C(C)(C)C)nnc2s1 (configuration not stated)	inactive
C#CC(=O)CC1(CN(Cc2ccccc2)C(=O)OC(C)(C)C)CCCCC1	inactive
COc1ccc(Cl)cc1NC(=O)CN(C)CC(=O)Nc1cc(OC)c(OC)c(OC)c1	inactive
CCC12CCC3c4ccc(O)cc4CCC3C1CC(O)C2O (configuration not stated)	inactive
O=C(c1cccc([N+](=O)[O-])c1)N1CCN(c2cccc(Cl)c2)CC1	inactive
c1ccc(-c2n[nH]c(-c3ccccc3)c2-c2nc3ccccc3[nH]2)cc1	inactive
c1ccc(-n2nnnc2-c2cccc3ccccc23)cc1	inactive
COc1ccc(NC(=O)CSc2c3c(nc4ccccc24)CCCC3)c(OC)c1	inactive
CN(C)c1ccc(-c2ccnc3c2CC(C)(C(=O)NCc2ccccc2)O3)cc1 (configuration not stated)	inactive
O=C(N/N=C/c1ccc2c(c1)OCO2)c1sc2cc(Cl)ccc2c1Cl	inactive
CCOC(=O)/C=C/C(=O)Nc1ccc(S(=O)(=O)N(C)c2ccccc2)cc1	inactive
COc1ccc(OC)c(/C=C/c2ccc3cccc(O)c3n2)c1	inactive
O=C(COc1ccc(/C=N/NC(=O)c2cc3ccccc3o2)cc1Cl)Nc1ccccc1	inactive
O=C(O)CCC/C=C\C[C@@H]1[C@@H](/C=C/[C@@H](O)COc2cccc(Cl)c2)[C@H](O)C[C@@H]1O	inactive
CCOc1ccc(C2c3cc(OC)c(OC)cc3CC(=O)N2c2ccc(OC)cc2)cc1 (configuration not stated)	inactive
COc1cc2c(cc1OC)C(c1ccccc1)N(C(=O)CCl)CC2 (configuration not stated)	inactive
COc1ccc(CCn2c(=N)c(C(=O)NC3CCCC3)cc3c(=O)n4ccccc4nc32)cc1OC	inactive
Cn1cnc([N+](=O)[O-])c1Oc1ccc2ccccc2c1	inactive
COc1cc(/C=C2/CCC/C(=C\c3cc(O)c(OC)c(Cl)c3)C2=O)cc(Cl)c1O	inactive
COc1ccc(/C=C/C(=O)c2ccc3c4c(cccc24)CC3)cc1OC	inactive

Structure (SMILES)	outcome
Cc1cc(NC(=O)CSc2nc(C3CC3)nc3sc(C)c(C)c23)no1	inactive
C=CCn1c(SCC(=O)c2[nH]c(C)c(C(=O)OC)c2C)nc2scc(-c3ccc(OC)c(OC)c3)c2c1=O	inactive
CCOc1ccc(NC(=O)C(=O)NCCN2CCN(S(=O)(=O)c3ccc(C)cc3)CC2)cc1	inactive
CN(C)CCCN1C(=O)c2cccc3c(Br)ccc(c23)C1=O	inactive
Cc1cccc(N2CCN(C(=O)c3ccncc3)CC2)c1C	inactive
Cc1nn(C(C)(C)C)c(OC(=O)c2ccc3c(c2)OCO3)c1Sc1ccccc1	inactive
c1ccc2cc3c(NCCN4CCOCC4)ccnc3cc2c1	inactive
c1ccc(-c2cc(NCCN3CCCCC3)c3ccccc3n2)cc1	inactive
Cc1cccc2c(N)c3c(nc12)N(C)CC3	inactive
CCOC(=O)Nc1c2ccccc2nc2ccccc12	inactive
Cc1cc(C)nc(/N=C(\N)Nc2ccc(OCc3ccccc3)cc2)n1	inactive
Cc1ccc(S(=O)(=O)Cc2ccc(C(=O)N3CCN(c4cccc(C)c4C)CC3)o2)cc1	inactive
COc1cc2c(C(=O)N3CCN(c4cccc(Cl)c4)CC3)cn(C)c(=O)c2cc1OC	inactive
CC1(C(=O)NCC2CC2)Cc2c(-c3cccc(C(F)(F)F)c3)ccnc2O1 (configuration not stated)	inactive
COc1ccc(NC(=O)C2(C)Cc3c(-c4cccc(NC(C)=O)c4)ccnc3O2)cn1 (configuration not stated)	inactive
CC(=O)Nc1cccc(-c2ccnc3c2CC(C)(C(=O)NCc2ccco2)O3)c1 (configuration not stated)	inactive
CC(=O)Nc1cccc(-c2ccnc3c2CC(C)(C(=O)Nc2cccc(C(C)=O)c2)O3)c1 (configuration not stated)	inactive
COc1ccc(C2=NOC(C(=O)NCc3ccc(F)cc3)C2)cc1OC (configuration not stated)	inactive
COC(=O)CNC(c1ccccc1Cl)c1cc(Br)ccc1NC(=O)CCN1CCOCC1 (configuration not stated)	inactive
Cc1cc(-n2c(C)cc(C(=O)CCl)c2C)no1	inactive
CCN(CC)S(=O)(=O)c1cc(NC(=O)Cn2ncc(Cl)c(Cl)c2=O)ccc1C	inactive
O=C(C[C@@H]1C[C@H]2c3cc(NC(=O)c4cccnc4)ccc3O[C@H]2[C@H](CO)O1)NCc1ccc(Oc2ccccc2)cc1	inactive
COc1ccc(Nc2nc(N)c(C(=O)c3ccc(F)cc3)s2)cc1	inactive
Cn1cnc(Sc2ncnc3nc[nH]c23)c1[N+](=O)[O-]	inactive
COc1ccc(-c2cc3ccccc3oc2=O)cc1NC(=S)NC(=O)c1ccc2c(c1)OCCO2	inactive
COc1ccccc1OCC(=O)N/N=C/C=C/c1ccc([N+](=O)[O-])o1	inactive

Structure (SMILES)	outcome
O=C(Nc1cccc(-c2nc3ncccc3o2)c1)c1sc2ccccc2c1Cl	inactive
Oc1ccc(Nc2nc(NCC3CCCO3)c3ccccc3n2)cc1 (configuration not stated)	inactive
Oc1cccc(Nc2c3ccccc3nc3ccccc23)c1	inactive
COc1ccc(C2Nc3ccc4ccccc4c3-c3c2c(=O)oc2ccccc32)cc1 (configuration not stated)	inactive
COc1cc2c(cc1OC)C(c1cc(Br)ccc1F)N(C(=O)CCl)CC2 (configuration not stated)	inactive
COc1ccc(S(=O)(=O)Nc2cccc3ccc(O)cc23)cc1	inactive
Oc1cc(Nc2ccccc2)cc2cccnc12	inactive
CCOC(=O)C(CC)(CC)C(=O)/C=C/c1cccc(Br)c1	inactive
COc1ccc(N2CCc3c(C)nc4c(OC)cccc4c32)cc1	inactive
COc1ccc(N2CCc3c(C)nc4c(OC)cc(OC)cc4c32)cc1	inactive
CCN(CC)CCC(=O)Nc1cccc2c1C(=O)c1ccccc1C2=O	inactive
CCN(CC)CCn1c2ccccc2c2cnc(N)c(C#N)c21	inactive
O=C(C=Cc1ccc2c(c1)OCO2)C=Cc1ccc2c(c1)OCO2	inactive
CC(=O)C1=C(C)OC(N)=C(C#N)C1c1cc([N+](=O)[O-])ccc1Cl (configuration not stated)	inactive
CCN1C(=O)c2cccc3c(S(=O)(=O)N4CCC(C)CC4)ccc1c23	inactive
C=CCN(CC=C)C(=O)CN1C(=O)NC(C)(c2ccc3cc(OC)ccc3c2)C1=O (configuration not stated)	inactive
COc1ccc(-c2nc(NC(=O)C3CC(=O)N(c4ccc5c(c4)OCCO5)C3)sc2C)cc1 (configuration not stated)	inactive
Cc1ccc(CCC(=O)Nc2ncc(Cc3cc(Cl)ccc3Cl)s2)o1	inactive
CCCCCCCCCCCCCCCC[n+]1ccc(/C=N/O)cc1	inactive
Cc1ccc(CNC(=O)Cc2ccc(Br)cc2)cc1	inactive
CCOC(=O)C(C)Oc1cccc2c(=O)n(CC(=O)NCc3ccc(F)cc3)ccc12 (configuration not stated)	inactive
COc1ccc(CCn2c(=N)c(C(=O)NCc3ccco3)cc3c(=O)n4ccccc4nc32)cc1	inactive
CCN(CC)CCNC(=O)c1cc2c(-c3ccc(Cl)cc3)nn(C)c2s1	inactive
CC1(C(=O)NCc2ccccc2)Cc2c(-c3ccccc3)ccnc2O1 (configuration not stated)	inactive
CC1(C(=O)NCc2ccccc2)Cc2c(-c3ccc4c(c3)OCO4)ccnc2O1 (configuration not stated)	inactive
CC(=O)c1cccc(-c2ccnc3c2CC(C(=O)NCc2ccco2)O3)c1 (configuration not stated)	inactive

Structure (SMILES)	outcome
COc1ccc(NC(=O)C2(C)Cc3c(-c4cccc(C(N)=O)c4)ccnc3O2)cn1 (configuration not stated)	inactive
CC1(C(=O)Nc2ccc(Cl)cc2)Cc2c(-c3cccc(C(N)=O)c3)ccnc2O1 (configuration not stated)	inactive
COc1ccccc1C(=O)Nc1nnc(CCc2ccccc2)s1	inactive
CN(C)S(=O)(=O)c1ccc(N2CCCC2)c(C(=O)Nc2nc(-c3ccc(F)cc3)cs2)c1	inactive
CC(C)(C)n1nnnc1C(c1ccccc1)N1CCc2ccccc2C1 (configuration not stated)	inactive
Nc1ncnc(Sc2ccc(Cl)cc2)c1[N+](=O)[O-]	inactive
Cc1cccn2c(=O)c3cc(C(=O)NCCN4CCOCC4)c(=N)n(CCc4ccccc4)c3nc12	inactive
CCNC(=O)c1cc2c(=O)n3cccc(C)c3nc2n(CCc2ccccc2)c1=N	inactive
CCC1=Nc2cc(C(=O)NCCCOC)ccc2Sc2ccccc21	inactive
NNC(=O)c1oc2nc(-c3ccco3)cc(-c3ccco3)c2c1N	inactive
O=C(NCc1ccco1)c1nn2c(C(F)(F)F)cc(-c3cccs3)nc2c1Br	inactive
COc1ccc(C(=O)NCc2nnc(SCC(=O)NO)n2Cc2ccccc2)cc1	inactive
Cn1nc(C(F)(F)F)c(/C=N/OC(=O)c2ccccc2Cl)c1SCc1ccccc1Cl	inactive
Clc1ccc(C2=Nn3c(nnc3-c3cc(-c4ccccc4)n[nH]3)SC2)cc1	inactive
S=c1[nH]nc(-c2cc(-c3ccccc3)n[nH]2)n1/N=C/C(Br)=C/c1ccccc1	inactive
COc1ccc(OC)c(-c2nnc3n2N=C(c2ccc(OC)c(OC4CCCC4)c2)CS3)c1	inactive
CC(Oc1ccc2c(c1)c1ccnc3c4ccccc4c(=O)n2c13)C(=O)NCCN1CCOCC1 (configuration not stated)	inactive
Oc1ccc(NCc2ccccc2OCc2ccccc2)cc1	inactive
CCn1c2ccccc2c2cc(NC(=O)COC(=O)c3ccc(O)cc3)ccc21	inactive
c1ccc2c(c1)c1c(c3ccccc32)CN2CCCC2C1 (configuration not stated)	inactive
CCN(CC)CCCNc1cc(C)c(C#N)c2nc3ccccc3n12	inactive
Cc1nnc2c(NCCC(C)C)nc3ccccc3n12	inactive
FC(F)(F)c1nnc2c(Sc3ccc(Cl)cc3)nc3ccccc3n12	inactive
Cc1cc([N+](=O)[O-])ccc1Nc1nc2ccccc2n2cnnc12	inactive
